{
  "source": "PubChem BioAssay (NCATS)",
  "assay_in_all_cases": "qHTS profiling for inhibitors of Plasmodium falciparum proliferation (AID 504749); further: nearly all actives have a fitted effect of over 60% in size",
  "conditions_in_all_cases": "P. falciparum in erythrocytes, SYBR Green DNA, 72 h; series mostly up to 28.7 µM",
  "key": {"CP260": {"test_system": "CP260", "how_it_was_run": "(§1)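 Three-day growth assay of blood-stage parasites in erythrocytes (0.3% parasitemia, 2.5% hematocrit) at 37 C, 5% CO2, quantified by SYBR Green DNA staining after overnight detergent lysis.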"}, "CP262": {"test_system": "CP262", "how_it_was_run": "as §1"}, "CP265": {"test_system": "CP265", "how_it_was_run": "as §1"}, "CP268": {"test_system": "CP268", "how_it_was_run": "as §1"}, "CP269": {"test_system": "CP269", "how_it_was_run": "as §1"}, "CP286": {"test_system": "CP286", "how_it_was_run": "as §1"}, "CP291": {"test_system": "CP291", "how_it_was_run": "as §1"}, "CP297": {"test_system": "CP297", "how_it_was_run": "as §1"}, "CP305": {"test_system": "CP305", "how_it_was_run": "as §1"}, "CP315": {"test_system": "CP315", "how_it_was_run": "as §1"}, "CP325": {"test_system": "CP325", "how_it_was_run": "as §1"}, "CP329": {"test_system": "CP329", "how_it_was_run": "as §1"}, "CP335": {"test_system": "CP335", "how_it_was_run": "as §1"}, "DFO2036": {"test_system": "DFO2036", "how_it_was_run": "as §1"}, "DIV14": {"test_system": "DIV14", "how_it_was_run": "as §1"}, "DIV17": {"test_system": "DIV17", "how_it_was_run": "as §1"}, "DIV30": {"test_system": "DIV30", "how_it_was_run": "as §1"}, "Dd2": {"test_system": "Dd2", "how_it_was_run": "as §1"}, "ECU": {"test_system": "ECU", "how_it_was_run": "as §1"}, "FAB9": {"test_system": "FAB9", "how_it_was_run": "as §1"}, "GB4": {"test_system": "GB4", "how_it_was_run": "as §1"}, "HB3": {"test_system": "HB3", "how_it_was_run": "as §1"}, "ICS": {"test_system": "ICS", "how_it_was_run": "as §1"}, "JCK": {"test_system": "JCK", "how_it_was_run": "as §1"}, "N140": {"test_system": "N140", "how_it_was_run": "as §1"}, "P94_40": {"test_system": "P94_40", "how_it_was_run": "as §1"}, "PAD": {"test_system": "PAD", "how_it_was_run": "as §1"}, "PC15": {"test_system": "PC15", "how_it_was_run": "as §1"}, "PC26": {"test_system": "PC26", "how_it_was_run": "as §1"}, "PC49": {"test_system": "PC49", "how_it_was_run": "as §1"}, "SC27B": {"test_system": "SC27B", "how_it_was_run": "as §1"}, "TAB109": {"test_system": "TAB109", "how_it_was_run": "as §1"}, "TAB113": {"test_system": "TAB113", "how_it_was_run": "as §1"}, "TAB165": {"test_system": "TAB165", "how_it_was_run": "as §1"}, "W2": {"test_system": "W2", "how_it_was_run": "as §1"}},
  "note": "Inconclusive results are not listed. A call without a number means that no potency is given here. Unmarked numbers belong to inactive results. Calls of active or inactive are those of the source. The call rests on the fitted dose curve; in most records, active means well fitted inhibition curve with a large enough effect; inconclusive means small, poorly fitted or top-dose-only effect; inactive means flat fitted curve, though single readings scatter. Potency means the concentration at half of the fitted maximal effect.",
  "data": [
    {"molecule": "CCOC(=O)c1cncn1[C@@H](C)c1ccccc1", "values": [
      {"measurement": "Potency", "setting": "CP260", "value": "inactive"},
      {"measurement": "Potency", "setting": "CP262", "value": "inactive"},
      {"measurement": "Potency", "setting": "CP265", "value": "inactive"},
      {"measurement": "Potency", "setting": "CP268", "value": "inactive"},
      {"measurement": "Potency", "setting": "CP269", "value": "inactive"},
      {"measurement": "Potency", "setting": "CP286", "value": "inactive"},
      {"measurement": "Potency", "setting": "CP291", "value": "inactive"},
      {"measurement": "Potency", "setting": "CP297", "value": "inactive"},
      {"measurement": "Potency", "setting": "CP305", "value": "inactive"},
      {"measurement": "Potency", "setting": "CP315", "value": "inactive"},
      {"measurement": "Potency", "setting": "CP325", "value": "inactive"},
      {"measurement": "Potency", "setting": "CP329", "value": "inactive"},
      {"measurement": "Potency", "setting": "CP335", "value": "inactive"},
      {"measurement": "Potency", "setting": "DFO2036", "value": "inactive"},
      {"measurement": "Potency", "setting": "DIV14", "value": "inactive"},
      {"measurement": "Potency", "setting": "DIV17", "value": "inactive"},
      {"measurement": "Potency", "setting": "DIV30", "value": "inactive"},
      {"measurement": "Potency", "setting": "Dd2", "value": "inactive"},
      {"measurement": "Potency", "setting": "ECU", "value": "inactive"},
      {"measurement": "Potency", "setting": "FAB9", "value": "inactive"},
      {"measurement": "Potency", "setting": "GB4", "value": "inactive"},
      {"measurement": "Potency", "setting": "HB3", "value": "inactive"},
      {"measurement": "Potency", "setting": "ICS", "value": "inactive"},
      {"measurement": "Potency", "setting": "JCK", "value": "inactive"},
      {"measurement": "Potency", "setting": "N140", "value": "inactive"},
      {"measurement": "Potency", "setting": "P94_40", "value": "inactive"},
      {"measurement": "Potency", "setting": "PAD", "value": "inactive"},
      {"measurement": "Potency", "setting": "PC15", "value": "inactive"},
      {"measurement": "Potency", "setting": "PC26", "value": "inactive"},
      {"measurement": "Potency", "setting": "PC49", "value": "inactive"},
      {"measurement": "Potency", "setting": "SC27B", "value": "inactive"},
      {"measurement": "Potency", "setting": "TAB109", "value": "inactive"},
      {"measurement": "Potency", "setting": "TAB113", "value": "inactive"},
      {"measurement": "Potency", "setting": "TAB165", "value": "inactive"},
      {"measurement": "Potency", "setting": "W2", "value": "1.81 µM (active)"}
    ]}
  ]
}
